Source: PubChem BioAssay AID720597 (Broad Institute, 2013)
Results with a measured potency or affinity are listed apart. Active and inactive are the calls of the source.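 How the source made its calls: active means fitted half-maximal dose no more than twice the top valid tested dose, for compounds that lower signal; inconclusive means fit invalid, or curve flat with activity between -70 and -30; inactive means potency past limit, curve flat within ±30, or signal increasing.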

molecular target: NAD-dependent protein deacylase sirtuin-5, mitochondrial (Homo sapiens) (UniProt Q9NXA8); test: SIRT5 deacylase inhibitors, dose response, biochemical, fluorescence imaging, cherry-pick, set 6 (AID 720597); conditions: Purified SirT5, succinyl-peptide-AMC/trypsin fluorescence; series mostly up to 15 µM;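 further: lower AMC signal can also come from blocking the trypsin step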
Sequence (Q9NXA8 whole entry, looked up): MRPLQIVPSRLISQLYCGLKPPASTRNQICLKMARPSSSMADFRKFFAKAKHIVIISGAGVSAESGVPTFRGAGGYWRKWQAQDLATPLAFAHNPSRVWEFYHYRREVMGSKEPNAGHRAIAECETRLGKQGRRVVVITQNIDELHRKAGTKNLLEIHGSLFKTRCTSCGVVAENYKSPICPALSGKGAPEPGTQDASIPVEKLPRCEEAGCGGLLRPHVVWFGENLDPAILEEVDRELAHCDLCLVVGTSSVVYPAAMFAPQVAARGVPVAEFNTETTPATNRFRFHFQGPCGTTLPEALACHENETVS

outcome, inactive:
O=C(Nc1cc(F)ccc1F)N1CC(=O)N2[C@H](C1)[C@@H](c1ccc(C#CC3CCCCC3)cc1)[C@@H]2CO
COc1ccc(S(=O)(=O)Nc2ccc3c(c2)C(=O)N([C@H](C)CO)C[C@@H](C)[C@H](CN(C)Cc2ccc(Oc4ccccc4)cc2)O3)cc1
Cc1noc(C)c1NC(=O)Nc1cccc2c1O[C@@H](CN(C)Cc1ccc(Oc3ccccc3)cc1)[C@H](C)CN([C@@H](C)CO)C2=O
CC(C)C#Cc1ccc2c(c1)O[C@@H](CN(C)Cc1ccccn1)[C@H](C)CN([C@H](C)CO)S2(=O)=O
C[C@H](O)C#Cc1ccc2c(c1)O[C@H](CN(C)Cc1ccc(-c3ccccc3)cc1)[C@H](C)CN([C@H](C)CO)S2(=O)=O
C[C@@H]1CN([C@H](C)CO)C(=O)c2c(c3ccccc3n2C)-c2ccccc2CO[C@H]1CN(C)S(=O)(=O)c1ccc(C(F)(F)F)cc1
CN(C)C(=O)[C@@H]1[C@@H](CO)[C@@H]2Cn3c(ccc(-c4ccccc4)c3=O)[C@H]1N2CCc1ccccc1
O=S(=O)(c1ccc(F)cc1)N1CCCCN2[C@H](CO)[C@H](c3ccc(-c4ccccc4F)cc3)[C@@H]2C1
COc1ccc(NC(=O)N(C)C[C@@H]2Oc3cc(C#CCC(C)C)ccc3S(=O)(=O)N([C@H](C)CO)C[C@@H]2C)cc1
Cc1ccc(S(=O)(=O)N(C)C[C@H]2OCCCC[C@@H](C)Oc3ccc(NS(=O)(=O)c4ccc(Cl)cc4)cc3C(=O)N([C@@H](C)CO)C[C@H]2C)cc1
